The values below come from PubChem BioAssay (NCI).

The panel holds about 79,000 compounds, 15% with a hit somewhere; the sample as a whole holds those more often. Calls of active or inactive are those of the source. No stated cut-off is given here; in the data, active means growth inhibition above about 70%; inactive means the rest.

The nature of this assay: NCI Yeast Anticancer Drug Screen. Data for the mlh1 rad18 strain (AID 175). As to conditions: S. cerevisiae mlh1 rad18 strain growth inhibition; at 50.0 µM; hits give high values. The gist of the method:
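In this whole-cell yeast screen, a strain with altered DNA damage repair is challenged with compound, and its growth is measured against matched vehicle-treated controls.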
For `C1CNC(C2=NCCN2)=N1`, the growth inhibition is -7.25% (inactive).
Consider `CCOC(=O)/C(C#N)=C/c1cccc(C)c1`, for which the growth inhibition was -6.55% (inactive).
As to `Cc1c(O)cnc2nn(-c3ccccc3)c(=N)n12`, the growth inhibition is 12.9% (inactive).
On to `Nc1nc(N)c2cc(S(=O)(=O)c3cccc(C(F)(F)F)c3)ccc2n1`, for which the growth inhibition is -59.4% (inactive).
As for `CC1CCC(C(=O)O)N1` (stereo not drawn), the growth inhibition was 6.65% (inactive).
For `COc1cc(/C=C(\C#N)C(=O)c2ccccc2)ccc1OCc1ccccc1`, the growth inhibition is -18% (inactive).
As for `COc1ccc(C2OC(N)=C(O)C2=O)cc1OC` (stereo not drawn), the growth inhibition was -31.9% (inactive).
Turning to `CCCNc1ccc(C2=NCCCN2)cc1`, the growth inhibition is -1.5% (inactive).
As for `N#CSc1cc(S(N)(=O)=O)ccc1N`, the growth inhibition was 32% (inactive).
Take `O=C(O)c1cccc([N+](=O)[O-])c1O`: the growth inhibition is 14.4% (inactive).
For `COc1cc(-c2ccc(NC(=O)NC3CC3)c(OC)c2)ccc1NC(=O)NC1CC1` the value was -25.8% (inactive).
`COc1cc([C@@H]2c3cc4c(cc3[C@H](O)[C@H]3COC(=O)[C@H]23)OCO4)cc(OC)c1OC`: the growth inhibition is 9% (inactive).
Then `CC(=O)Cc1cc(-c2cc(CC(C)=O)[nH]n2)n[nH]1`, with -5% (inactive); and `O=c1[nH]n(-c2ccccc2)c(=O)cc1Cl`, with 2% (inactive); and `Cc1cc(C)cc(NCCC#N)c1`, with -17.4% (inactive).
For `O=C(Cc1ccccc1)Cc1ccccc1` the value was 13.6% (inactive); for `CN(C)/N=C/c1ccccc1O`, 2.9% (inactive); for `NC(=S)CN1CCOCC1`, 2.15% (inactive).
For `O=C(O)CSCSCC(=O)O`, the growth inhibition is 3.1% (inactive).
As to `CCOC(=O)CCCC(=O)OCC`, the growth inhibition is 19.6% (inactive).
For `Cc1ccc(C(=O)NC2c3ccccc3Oc3ccccc32)cc1` the value was -5% (inactive); for `O=C1N(C[P+](c2ccccc2)(c2ccccc2)c2ccccc2)CCCN1C[P+](c1ccccc1)(c1ccccc1)c1ccccc1`, 12.3% (inactive); for `Nc1ccc(N)c([N+](=O)[O-])c1`, -15.2% (inactive).
In the case of `COc1ccccc1N1CCN(C(=S)Nc2ccccc2)CC1`, the growth inhibition is 15.3% (inactive).
For `c1ccc(Sc2ccccc2)cc1` the value was 0.85% (inactive); for `O=C(NC1CCCCC1)OCc1c(COC(=O)NC2CCCCC2)c(-c2ccc(Cl)c(Cl)c2)n2c1CCC2`, 6.9% (inactive).
As for `CC(=O)OC(C(=O)O)c1ccccc1` (stereo not drawn), the growth inhibition was 23.5% (inactive).
On to `CSc1[nH]c(=O)ncc1F`, for which the growth inhibition is -7.45% (inactive).
For the molecule `CC(=O)NC(N)=S`, the growth inhibition was -7% (inactive).
Consider `Cc1nc2ccccc2c2nnc(SCC(=O)N(Cc3ccccc3)c3ccccc3)n12`, for which the growth inhibition was 2.25% (inactive).
In the case of `COc1ccc(C2(O)CCCCC2)cc1`, the growth inhibition was 28.2% (inactive).
`CCN(CC)CCCC(C)Nc1ccnc(/C=C/c2ccc(Cl)cc2)c1` (stereo not drawn): the growth inhibition is -19% (inactive).
Consider `Cc1cc(=O)[nH]c(NN=C2CCCC2)n1`, for which the growth inhibition is -27.1% (inactive).
For `CC1=CC(C)(C)NC(=S)N1c1ccc(S(=O)(=O)O)c2cccc(S(=O)(=O)O)c12` the value was -33.1% (inactive); for `OCCN1CCOCC1`, 27.2% (inactive).
Turning to `CCOC(=O)C(C#N)Cc1ccccc1` (stereo not drawn), the growth inhibition was -3.35% (inactive).
For `O=P(O)(O)OCC(O)CO` (stereo not drawn) the value was -10.5% (inactive).
Turning to `CNC(=O)c1ccccc1CC1(O)c2ccccc2Oc2ccccc21`, the growth inhibition is -8.55% (inactive).
